A selection: hits, their analogues and other compounds. The true share with any hit is near 12%.
L3MBTL1 inh = qHTS Assay for the Inhibitors of L3MBTL1. Lethal(3)malignant brain tumor-like protein 1 (Homo sapiens), Q9Y468. AlphaScreen L3MBTL1–H3K9me1 peptide binding. Potency, µM (highest dose often 57.1 µM), for inactives: at the highest dose activity, negative = inhibition, usual class: inhibitors. 230,000 compounds, 0.66% hits. AID 485360, 2010; also: % is scaled to controls: 0 for no effect and ±100 for the full control effect; nearly all actives have a fitted effect of over 60% in size
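Read-out is AlphaScreen signal from streptavidin donor and nickel chelate acceptor beads (10 ug/mL final each) bridging L3MBTL1 (50 nM) and biotinylated K9-monomethylated H3(1-15) peptide (75 nM), after 30 min compound exposure at room temperature.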
JMJD2A Tudor = qHTS Assay for Inhibitors of JMJD2A-Tudor Domain | Lysine-specific demethylase 4A (Homo sapiens), O75164 | AlphaScreen JMJD2A-Tudor / H3K4me3 peptide binding | Potency, µM (doses to about 114 µM), for inactives: top-dose activity change, negative = inhibition, most hits filed as inhibitors | 390,000 compounds, 4.4% hits; also: % is scaled to controls: 0 for no effect and ±100 for the full control effect; nearly all actives have a fitted effect of over 50% in size
BAZ2B block = qHTS Assay for Inhibitors of BAZ2B; AID 504333, 2011; Potency, µM (doses to about 114 µM), for the others: at the highest dose activity change, negative = inhibition, hits mostly inhibitors; AlphaScreen BAZ2B-H3K14Ac peptide displacement; 360,000 compounds, 4.4% hits; also: % is scaled to controls: 0 for no effect and ±100 for the full control effect; nearly all actives have a fitted effect of over 60% in size
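Inhibition is scored as reduced AlphaScreen emission. The BAZ2B/b-H3(5-23)K14Ac complex (50 nM each) in PBS pH 7.4, 0.01% Tween-20 meets compound (up to 110 uM) for 30 min at RT before bead addition.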
Sfp PPTase inh = qHTS Assay for Inhibitors of Bacillus subtilis Sfp phosphopantetheinyl transferase (PPTase); 4'-phosphopantetheinyl transferase ffp (Bacillus subtilis), Q9F4F7; Biochemical Sfp PPTase activity, qHTS; Potency, µM, for inactives: largest response in the series, negative = inhibition, most hits filed as inhibitors; 310,000 compounds, 3.5% hits;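 also: the enzyme is Sfp with the accession as filed and its product quenches rhodamine fluorescence; 0% = enzyme reaction without inhibitor and -100% = no enzyme wells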
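Sfp 15 nM + cpd, 15 min RT; start w/ rhodamine-CoA 5 uM, BHQ-2-YbbR 12.5 uM (final); 50 mM Hepes pH 7.6, 10 mM MgCl2, 0.01% NP-40, 0.01% BSA; read 525/598 nm at 0 and 30 min.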
G9a block = qHTS Assay for Inhibitors of Histone Lysine Methyltransferase G9a; Histone-lysine N-methyltransferase EHMT2 (Homo sapiens), Q96KQ7; G9a H3K9 monomethylation, AlphaScreen, 2 h; Potency, µM (doses to about 102 µM), inactives show top-dose activity, negative = inhibition, most hits filed as inhibitors; 350,000 compounds, 8.8% hits; also: % is scaled to controls: 0 for no effect and ±100 for the full control effect; nearly all actives have a fitted effect of over 75% in size
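Quantitative HTS format: methyltransferase activity on a biotin-tagged H3K9 peptide is measured by AlphaScreen, using a rabbit anti-monomethyl-H3K9 antibody with streptavidin donor and anti-IgG acceptor beads. Final levels are 20 nM enzyme, 500 nM peptide, 20 uM SAM; 2 h RT.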
HP1b chromo inh = HTS for Inhibitors of HP1-beta Chromodomain Interactions with Methylated Histone Tails. Chromobox protein homolog 1 (Homo sapiens), P83916. AID 540317, 2011. Potency, µM (doses to about 114 µM), for inactives: at the top dose activity change, negative = inhibition, most hits filed as inhibitors. AlphaScreen HP1-beta / biotin-H3K9me3 peptide binding. 390,000 compounds, 0.56% hits; also: nearly all actives have a fitted effect of over 70% in size
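HP1-beta protein (50 nM final) preincubated 30 min at room temperature with biotinylated H3(1-18)K9me3 peptide (50 nM) in PBS pH 7.4, 0.01% Tween-20, then compound added for 30 min. AlphaScreen streptavidin donor/nickel chelate acceptor beads (10 ug/mL final), 30 min dark, luminescence read.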
Starred values were filed as active, the others as inactive; ? = inconclusive; / = no result shown; [ ] = dose if it differs, or a comment. Calls follow the shape of the dose curve; as a rule, active = well fitted curve in the direction sought with a large enough effect; inconclusive = small, poorly fitted or top-dose-only effect, or another doubt; inactive = no such curve, though single readings can be large; an effect the other way counts as inactive or inconclusive. Potency is read from the fitted curve at half-maximal effect.

SMILES	L3MBTL1 inh	JMJD2A Tudor	BAZ2B block	Sfp PPTase inh	G9a block	HP1b chromo inh
COc1cccc(OC)c1OCC(O)CN1CCN(c2ccccc2F)CC1 (stereo unspecified)	/	-2.1%	1.5%	11.7%	27.9%[2.33 µM]	63.4%
CN1C(=O)/C(=C/c2ccc(-c3ccccc3[N+](=O)[O-])o2)SC1=Nc1ccc(Cl)c(C(=O)O)c1	-27.4%	?	44.7µM*	14.1µM*	3.16µM*	-39.3%
O=C1[C@H]2[C@H]3[C@H](O)[C@H](O)C/C(=N/OCc4ccccc4)[C@@H]3CC[C@@H]2C(=O)N1Cc1ccccc1	/	/	/	-0.1%	/	/
Cc1ccc(S(=O)(=O)NC(=O)Nc2ncc3c(n2)CC(c2ccco2)CC3=O)cc1 (stereo unspecified)	-5.9%	-5.8%	-27.5%	-8.8%	17.8µM*	49.7%
COC(=O)c1c(C)[nH]c(C)c1-c1ccccc1Cl	-11.2%	?	?	-1.3%	-18.0%[2.33 µM]	-20.7%
CC1(C)N=C(N)NC(Nc2ccccc2)=N1	5.2%	-11.4%	8.2%	14.5%	16.4%	6.1%
COc1ccc(C(=O)Nc2ccc(-c3n[nH]c(=S)o3)cc2)cc1	/	?	?	-16.4%	1.78µM*	26.3%
N#CC1(c2ccccc2)CCC(=O)N1c1ccccc1 (stereo unspecified)	9.1%	-15.9%	4.8%	17.9%	4.0%	18.4%
Cc1ccccc1NC(=O)c1ccc(S(=O)(=O)N2CCCC2)cc1	/	4.3%	-2.3%	10.6%	5.9%	23.4%
O=S(=O)(Nc1nc2ccccc2nc1N1CCN(c2ccccc2)CC1)c1ccc(F)cc1	-3.6%	?	?	-9.4%	50.1µM*	-16.7%
COc1cc2[nH]c(=S)n(CCN3CCOCC3)c(=O)c2cc1OC	-6.5%	31.6µM*	?	17.8µM*	?	-0.5%
COc1ccc(OC)c(CCNC(=O)CCc2cn(C)c3ccccc23)c1	/	?	?	4.7%	70.8µM*	10.5%
CCOC(=O)C1=C(C)NC(=O)NC1c1ccc(-c2ccccc2F)o1 (stereo unspecified)	-10.1%	-35.1%	0.8%	7.6%	-10.5%[59 µM]	23.3%
COc1cc2c3nnc(-c4ccc(F)cc4)c-3cn(Cc3cccc(F)c3)c2cc1OC	/	?	/	44.7µM*	44.7µM*	-32.4%
Cc1ccc([N+](=O)[O-])c(C)[n+]1C	?	14.1µM*	?	-25.3%	3.55µM*	?
O=S(=O)(c1cccc2c(I)cccc12)N1CCCNCC1	/	/	/	-22.8%	?	/
C/C=C/c1ccc(OCC(=O)Nc2cc(S(=O)(=O)N3CCOCC3)ccc2N2CCCC2)c(OC)c1	-0.2%	-27.6%	-8.0%	/	50.1µM*	-11.9%
NC(=Nc1ccc(N)cc1)C(N)=Nc1ccc(N)cc1	31.6µM*	25.1µM*	5.62µM*	3.3%	?	-24.8%
Nc1nc(-c2ccco2)nn1C(=O)c1ccc(Cl)cc1	-3.5%	0.0%	-3.9%[57.1 µM]	-10.0%	14.7%[59 µM]	48.7%
Cc1cc([N+](=O)[O-])ccc1NC(=O)C[n+]1ccc(N(C)C)cc1	-2.9%	-11.0%	-17.2%	22.7%	8.6%	17.3%
CC(=O)N1CCc2cc(S(=O)(=O)NC(CC(C)C)C(=O)Nc3ccc(C(C)C)cc3)ccc21 (stereo unspecified)	/	-12.0%	/	/	-6.6%[59 µM]	27.0%
COC(=O)[C@@]1(Cc2ccc(F)cc2)[C@H]2c3cc(C(=O)N4CCCC4)n(CCc4ccc(O)c(O)c4)c3C[C@H]2CN1C(=O)c1ccccc1	-25.8%	/	39.8µM*	-21.9%	7.08µM*	/
COc1ccc(C(=O)NNC(=O)c2cc3cc(OC)ccc3oc2=O)cc1	5.0%	17.2%[57.1 µM]	?	2.3%	/	62.5%
Fc1ccccc1-c1nnc2ccc3ccccc3n12	5.9%[2.29 µM]	-21.9%	-38.9%	3.7%	-8.9%[0.501 µM]	-6.7%
O=C(NNC1CC(=O)N(c2ccc3c(c2)OCCO3)C1=O)c1ccccc1 (stereo unspecified)	1.3%	-5.2%	-2.9%	-5.2%	-0.2%[0.0925 µM]	13.0%
SMILES	L3MBTL1 inh	JMJD2A Tudor	BAZ2B block	Sfp PPTase inh	G9a block	HP1b chromo inh
COc1ccc(C2=CSC3=NCCN23)cc1	/	-9.1%	10.1%	2.6%	11.1%[2.33 µM]	48.6%
Cc1cccc(COCC(Cc2ccccc2)N2CCN(C(=O)c3ccc(Cl)c(Cl)c3)CCC2=O)c1 (stereo unspecified)	-2.3%	-29.6%	-7.9%	14.8%	-20.5%	21.6%
CCN1CCN(c2cc(C)c3cc(NC(=O)CCC(=O)N4CCN(c5ccccc5)CC4)ccc3n2)CC1	/	?	-19.7%	13.6%	79.4µM*	-18.1%
COc1cc(/C=N/n2c(-c3ccccc3)n[nH]c2=S)cc(OC)c1O	-7.4%	3.16µM*	-11.8%	?	0.708µM*	-13.4%
O=C(O)C(Cc1c[nH]c2ccccc12)NS(=O)(=O)c1ccc(Br)cc1 (stereo unspecified)	/	28.2µM*	-20.7%	-0.4%	?	?
CN1CCN(C(=O)c2cc(C(C)(C)C)cc(C(C)(C)C)c2)CC1	-4.7%	-15.4%	1.7%	7.0%	-22.3%	29.9%
CC(Sc1nnnn1C)C(=O)Nc1ccc(Oc2ccccc2)cc1 (stereo unspecified)	-0.1%	-11.4%	15.2%	-3.0%	26.8%[59 µM]	33.0%
CC(Sc1nnc(COc2ccc(Cl)cc2)o1)C(=O)Nc1ccc(N2CCOCC2)cc1 (stereo unspecified)	0.9%	-11.5%	13.2%	/	35.5µM*	19.3%
CCc1nc(C)cn1S(=O)(=O)c1ccc2c(c1)OCCO2	/	-10.7%	/	/	/	17.6%[57 µM]
Nc1ccc(NC(=S)Nc2ccccc2)cc1	-4.4%	-26.8%	-9.4%	11.8%	-3.2%[12.7 µM]	14.6%
CC(=O)Nc1ccccc1OC1=N[S+](=O)([O-])c2ccccc21	/	-9.9%	/	/	/	/
CCOc1ccc(NC(=O)CN(C)S(=O)(=O)c2ccc3[nH]c4c(c3c2)CCCC4)cc1	/	?	?	/	10µM*	-37.5%
COc1cc(C2c3c(n[nH]c3C)C(=O)N2c2ccc(C)cc2)ccc1O (stereo unspecified)	0.5%	34.9%	-6.0%	10.0%	50.1µM*	45.6%
CC1CCCCC1NC(=O)CCS(=O)(=O)c1cc2c(cc1Cl)NC(=O)CO2 (stereo unspecified)	/	-15.0%	-19.8%	10.1%	15.0%	23.3%
O=C(CCCN1C(=O)/C(=C\c2cccs2)SC1=S)Nc1cc([N+](=O)[O-])ccc1O	/	-18.2%	?	7.4%	-17.2%	-0.3%
